# Measured values published in the supplement of paper PMC3334620.
# Whole data set: some 33,000 sequences, median “E-score (-0.5 to 0.5)” near -0.021, cut for the highest 2% near 0.32. The list comes from a sample in which the highest values are over-represented; it also holds similar and randomly drawn sequences.
# Target: T1, Zap1 (UniProt P47043)
# T1 sequence: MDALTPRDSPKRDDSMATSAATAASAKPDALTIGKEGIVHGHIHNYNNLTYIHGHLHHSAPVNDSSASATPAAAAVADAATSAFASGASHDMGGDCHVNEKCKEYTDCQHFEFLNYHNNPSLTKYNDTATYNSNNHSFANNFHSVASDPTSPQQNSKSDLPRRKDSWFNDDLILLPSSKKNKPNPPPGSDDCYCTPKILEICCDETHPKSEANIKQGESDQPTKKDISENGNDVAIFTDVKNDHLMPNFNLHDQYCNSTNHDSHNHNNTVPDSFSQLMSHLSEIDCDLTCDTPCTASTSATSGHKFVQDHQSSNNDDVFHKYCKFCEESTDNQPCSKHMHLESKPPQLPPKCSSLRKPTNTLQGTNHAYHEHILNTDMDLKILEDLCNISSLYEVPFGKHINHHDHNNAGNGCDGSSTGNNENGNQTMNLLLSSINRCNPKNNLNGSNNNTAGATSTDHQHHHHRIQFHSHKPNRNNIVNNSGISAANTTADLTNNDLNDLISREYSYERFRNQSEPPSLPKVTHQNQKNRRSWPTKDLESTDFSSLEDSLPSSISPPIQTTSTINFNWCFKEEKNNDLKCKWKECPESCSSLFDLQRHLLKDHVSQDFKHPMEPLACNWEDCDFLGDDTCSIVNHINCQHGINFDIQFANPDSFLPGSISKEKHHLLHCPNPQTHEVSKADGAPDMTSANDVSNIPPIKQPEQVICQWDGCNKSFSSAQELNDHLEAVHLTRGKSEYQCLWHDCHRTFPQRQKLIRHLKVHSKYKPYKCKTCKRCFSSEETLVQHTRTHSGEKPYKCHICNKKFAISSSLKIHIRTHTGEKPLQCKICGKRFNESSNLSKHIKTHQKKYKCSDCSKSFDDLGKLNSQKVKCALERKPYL
# Test: PBM E-score (8-mer binding enrichment) (E-score (-0.5 to 0.5)); higher = stronger / more preferred TF binding
# Settings: protein concentration: 200 nM; construct: GST-full length
# Procedure, shortened: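 E-scores (a modified Wilcoxon-Mann-Whitney statistic) were assigned by the Universal PBM Analysis Suite to every ungapped eight-base word pooled with its reverse complement. The input came from universal all-10-mer Agilent arrays made double-stranded by primer extension and probed with GST-tagged yeast transcription factors at about 100-200 nM. Fluorescent anti-GST detected bound protein, and masliner normalised the scans.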
row,Sequence,PBM E-score
1,ATAGGGTG,0.214
2,AACCACCA,0.273
3,CCCGGTTA,0.25
4,TGACACCA,-0.0107
5,GCAGCCCC,-0.0536
6,CCCCTGAG,-0.0275
7,AGCAGTAT,0.0154
8,GGTGGTCA,0.341
9,ACTTCTCT,-0.0321
10,GCATACCA,-0.0787
11,GTGAGTGA,-0.147
12,CGCTGCGC,-0.373
13,AGCGTTAG,-0.147
14,AGTTCAGG,0.0101
15,ACTGGTTC,0.0663
16,CCAAGATC,-0.0112
17,ACATACCG,-0.00488
18,CCACCCTA,0.327
19,GTTGGGAA,0.0568
20,ATAGGTTC,0.138
21,ATCATCGC,-0.0946
22,ACCCAGCC,-0.139
23,ACCCTACT,0.329
24,CCTAGCGC,-0.0463
25,ATTACCTG,0.149
26,GGCCAGTA,0.177

row,Sequence,PBM E-score
1,AGTTAAAC,0.0887
2,AAAAGTCG,-0.033
3,ATGGTAAT,0.239
4,TAACCATA,0.44
5,ATTTTCTA,0.122
6,CCCCAGGA,-0.128
7,TGGTTAAA,0.379
8,AACCCTGC,0.385
9,CGTTGGCC,-0.138
10,AAGGTTAG,0.35
11,AGGGTAGA,0.135
12,CCCTCTGA,0.0399
13,CCGGTTAC,0.398
14,AGCGAATC,-0.083
15,GAGTTTAA,0.121
16,AATCCCGA,0.0192
17,CTGATTCA,-0.158
18,ATAACCCG,0.442
19,GCATCTTA,-0.0867
20,AAACCTAC,0.194
21,GGTCCTAC,-0.105
22,ACCTACCA,0.126
23,ATAACCCA,0.472
24,AAGGGGTC,0.264
25,CCGCAACC,0.34
26,AGGTACAA,0.15

row,Sequence,PBM E-score
1,AAAGGGTG,0.247
2,GGTACCAA,0.337
3,GTATTCAA,0.123
4,TCGTTAAA,-0.0347
5,CGGGTGTA,0.0123
6,GACCTTAA,0.324
7,AGTCAGGC,-0.101
8,AGGCTAAC,-0.0255
9,TTGCTAAA,-0.0992
10,AGCACCCT,0.317
11,AGGGTGAC,0.415
12,TAGGGTCA,0.408
13,AACCTTAT,0.312
14,AACATGCG,-0.0232
15,TAGGGTAA,0.396
16,CAAAACTG,0.0208
17,CCCAAGGA,0.00233
18,CTTGGCGC,0.0977
19,TGTCACAA,0.0989
20,ACATAGCC,-0.0651
21,GCGTTACA,0.126
22,CCAGCACA,-0.00996
23,ACTCTCGG,0.0208
24,GTGATAAC,0.251
25,AGGAAACC,0.272
26,CCGTTACA,0.061

row,Sequence,PBM E-score
1,CGTTAAAA,0.0117
2,ATAGAAGC,-0.0622
3,CTCCTTCA,-0.168
4,CTTAACAC,0.0174
5,GTCGATGA,-0.149
6,ATGACTCG,-0.115
7,ACCAAATC,0.0501
8,CCCCCGGG,0.167
9,CAGGTTGC,0.0972
10,GAAACCGC,0.15
11,AAGGTAAG,0.0248
12,ACCTTTAG,0.348
13,ATTGCCTG,-0.0833
14,AGTGTCGA,0.127
15,CGTACCCA,-0.0471
16,CAACCGTA,0.0143
17,GGCCCTAC,0.0088
18,CGGGCGAG,-0.0126
19,CATGCGAC,0.014
20,ACCCAGGG,0.0854
21,TCCATTCA,0.0213
22,GCTTTACA,-0.0896
23,AGGGGTCC,0.0654
24,CTGTTACA,0.0543
25,ACATACCC,0.347
26,AACAACCT,0.273

row,Sequence,PBM E-score
1,CGACCTCA,0.081
2,ATAACCGA,0.349
3,AACGTACT,0.0257
4,AATCGCGG,-0.0922
5,GCATACCC,0.344
6,AGGTGGTC,0.142
7,ATTGGTTC,0.141
8,GTGGTAAC,0.36
9,AAGCGGGC,-0.335
10,ACCCCCTG,-0.07
11,GTTGAACA,-0.15
12,GAAACCAC,0.116
13,AAGAGCTA,-0.0268
14,CAACCGCA,0.106
15,ACGGTACA,0.213
16,ATGGTTCA,0.119
17,TACCTCCA,0.303
18,CAGGGGTA,0.286
19,AGAACCTG,0.0538
20,TCAGCGAA,-0.107
21,ATACGGCA,0.0784
22,GCCCTCCA,-0.0877
23,GGTTACGA,0.465
24,GAAACCCA,0.246
25,CAAGGTCC,0.151
26,ATTCGACC,0.0544

row,Sequence,PBM E-score
1,AACCCAAT,0.187
2,GTCCTTGA,0.113
3,AGGGTTGC,0.46
4,AGGACCAG,-0.0376
5,ACCCTAAT,0.407
6,ATACCCTA,0.459
7,GGCTCAAA,-0.176
8,CCCTAGAA,0.177
9,AGGGGTGA,0.219
10,ACAGGTTG,0.147
11,ATAACCAT,0.457
12,AACCCCGG,0.337
13,ATACCCGA,0.224
14,ATTTTTTC,0.0779
15,AACCGCGG,0.374
16,CCTCTGAC,0.139
17,ATGTTATA,-0.0204
18,ACCATAAA,0.384
19,AACTTAAC,0.244
20,CGCATACG,-0.12
21,CCGCCCGG,0.0274
22,GGGTCACC,0.438
23,GAGTTATA,0.142
24,CGTAACAA,0.201
25,GCCCAAAA,0.179
26,CGCGGTTA,0.452

row,Sequence,PBM E-score
1,TGCATCAA,0.122
2,AACCCGGA,0.332
3,CGACCTAC,-0.114
4,AACCCTAG,0.408
5,ATGGTAAG,-0.124
6,GCTTACCA,0.0792
7,CATAACCA,0.462
8,CGGCTCGA,-0.172
9,CCCTCGAG,0.159
10,AACCCACC,0.343
11,AACCCTTA,0.457
12,GACTTGCA,-0.0829
13,CGACCACC,0.15
14,AGCAACCG,-0.0288
15,AAGGTCGA,0.176
16,GGTACTCA,0.329
17,GCTATGAA,-0.0097
18,ACGTCTGC,-0.272
19,AAACCCTG,0.337
20,AAAACCAT,0.283
21,ACCTATAT,0.356
22,ACCCCGGC,0.119
23,GACTCTCC,-0.236
24,CGCCTACG,-0.23
25,ACCTAGGC,-0.26
26,TAAGGGGA,0.00031

row,Sequence,PBM E-score
1,AGTAGCAG,-0.0921
2,ATGACCGC,0.302
3,CACCCGCA,-0.0495
4,CTATGAGC,-0.127
5,CAAGGTAG,0.303
6,CCTCTCGC,-0.108
7,TATACATA,0.106
8,GAGGGTGC,0.138
9,ATTACCTC,0.32
10,AAGAGGGA,-0.199
11,CAAGGGTC,0.355
12,AGTCATTA,-0.17
13,ACCGTAAC,0.331
14,TATGACCA,0.288
15,CGTTATAC,-0.00572
16,CAATAACA,0.0373
17,CAGCCCAA,-0.0128
18,CACCTCGG,0.0517
19,CAGCAAGC,-0.389
20,GCCAACAA,0.192
21,ACCCCCGG,-0.0785
22,GCAACCAC,0.269
23,ACATTCAG,-0.0921
24,AACCCAAG,0.346
25,GGCATGTA,-0.0887
26,GATGACCA,0.129

row,Sequence,PBM E-score
1,CACAGTTC,-0.0558
2,AATAGGGG,0.0477
3,ACCATTCT,0.0676
4,CCTAGGCC,-0.0276
5,ACCCTCCC,0.339
6,CAGTAACC,0.44
7,GCGCCTTA,-0.066
8,AAGCCTGC,-0.182
9,CTACCTTA,0.327
10,AGAACCAC,0.285
11,CGTAACGA,-0.081
12,AGGCTTTG,-0.027
13,ACTGGTTA,0.405
14,CTCCTAAA,-0.147
15,GACCAAGA,0.0225
16,GTTAGGAA,0.168
17,ACCTACTA,0.113
18,TCCCTACA,-0.0805
19,ATGGGTAA,0.242
